We go through 1 compound from PubChem BioAssay AID2078 (The Scripps Research Institute Molecular Screening Center, 2009).

The source made the active and inactive calls. How the calls were made is not given here.

The assay can be described thus: STAT3 inhibitors, late-stage profile, late-stage follow-up, cell-based, STAT1 panel, qPCR, cytotoxicity (AID 2078). The settings on record: STAT3/STAT1 inhibition panel, cell reporter assay, Quantitative PCR; qPCR mRNA fold change, at 10 µM, stronger effect = lower value.

As for `c1ccc(CC2CCN(c3ncnc4sccc34)CC2)cc1`, the fold change was 0.68 and the outcome is “active; probe”.
